NALP1 inh: NALP1 inhibition | actives 0.61% (n = 280,000) | inhibition, % at 10 µM | S. cerevisiae NALP1/ASC/caspase-1 growth, X-gal OD620, 72 h; in the data active = inhibition mostly above about 24%, no sharp cut-off; inactive = mostly below about 32%
UBC13 inh: inhibitors of human UBC13 polyubiquitin chain formation; P61088; TR-FRET; inhibition, % at 20 µM; actives 0.47% (n = 330,000); in the data active = inhibition above about 45%, passing the limit was not always enough; inconclusive = no clear call, values can overlap the other calls
Target sequence (P61088 whole entry, looked up): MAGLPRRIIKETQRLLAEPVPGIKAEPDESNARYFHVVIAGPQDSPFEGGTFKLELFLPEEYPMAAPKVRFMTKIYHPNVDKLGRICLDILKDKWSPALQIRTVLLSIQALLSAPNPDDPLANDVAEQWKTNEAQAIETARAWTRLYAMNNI
CR mimetic SO: caloric restriction mimetics inhibiting age-related superoxide in yeast; S. cerevisiae aged cells, superoxide DHE fluorescence; stronger effect = lower value; superoxide response (% of plate mean), % at 10 µM; actives 0.18% (n = 330,000);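 active = superoxide response under a set limit, about three screen SD below normal, cut at about 65% in these data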;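 note: yeast aged for seven days with compound at 30 °C before DHE staining; 100% = average MFI of all compound-treated wells on the plate with controls excluded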
dFosB act: mouse delta FosB homodimer activation. activation, % at 25 µM. purified delta FosB, TAMRA-CDK5 oligo fluorescence polarization; percent of positive-control signal above neutral wells. actives 0.99% (n = 340,000);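 active = mean activation above about 17%, with every replicate also reaching it, limit read from the data, passing the limit was not always enough; inconclusive = only one of the two conditions met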
Target sequence (P13346 whole entry, looked up): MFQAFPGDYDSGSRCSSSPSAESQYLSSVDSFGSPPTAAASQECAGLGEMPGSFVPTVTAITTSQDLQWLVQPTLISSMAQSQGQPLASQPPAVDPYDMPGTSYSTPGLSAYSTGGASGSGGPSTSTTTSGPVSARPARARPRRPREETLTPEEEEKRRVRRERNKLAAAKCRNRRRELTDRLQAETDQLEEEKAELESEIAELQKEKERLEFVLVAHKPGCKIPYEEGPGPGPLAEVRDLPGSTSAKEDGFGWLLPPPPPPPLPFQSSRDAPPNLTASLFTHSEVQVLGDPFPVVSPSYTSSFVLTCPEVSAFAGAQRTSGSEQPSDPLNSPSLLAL
GRIN3A LBD mod: NR3A (human) ligand-binding domain modulation | NR3A LBD differential scanning fluorimetry, Tm shift; 0% = protein alone, 100% = glycine-bound protein | Tm shift relative to glycine control, % at 25 µM | actives 2.5% (n = 340,000);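 active = melting temperature shift of at least 10% of the positive control shift, at one fixed dose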
* = called active by the depositor; ? = inconclusive; · = not tested or not shown. The list is not random: actives were taken first. Their share in the collection is about 4.3%.

SMILES	NALP1 inh	UBC13 inh	CR mimetic SO	dFosB act	GRIN3A LBD mod
COc1ccc(-n2cccc2/C=C/[N+](=O)[O-])cc1	113.5*	-14.4	97.3	-8.4	-1.8
CCOc1ccc(NC(=S)Nc2cccc3ccccc23)cc1	40.5*	-23.8	89.4	-5.1	-6.2
O=[N+]([O-])c1cc(C(F)(F)F)ccc1NCCNC(=S)Nc1ccc(Cl)cc1	6.1	-16.6	111.7	-10.7	15.4*
CN=C1CC(SC)=C1c1ccc(C)cc1	11.8	5.5	95.5	4.2	18.7*
CCOC(=O)c1sc(N)nc1-c1ccccc1	-45.7	-8.2	88.8	-5.2	-0.6
CCOc1ccc(Nc2nc3ccccc3n3nnnc23)cc1	42.1*	-2.4	87.5	-2.9	2.8
O=C(NNC(=O)c1cc(-c2ccncc2)nc2ccccc12)c1ccccc1O	·	-8.1	115.6	-15.3	·
O=C(COc1ncnc2c(Cl)cc(Cl)cc12)Nc1cc([N+](=O)[O-])ccc1Cl	8.0	-6.0	89.6	-1.1	14.1*
CCc1ccc(N(C(=O)c2snc(C(N)=O)c2N)C(C(=O)NCC2CCCO2)c2cccs2)cc1 (stereo unspecified)	14.5	43.8	97.3	-16.8	-14.4
CN(C(=O)COC(=O)/C=C/c1ccc(C(F)(F)F)cc1)c1c(N)n(Cc2ccccc2)c(=O)[nH]c1=O	·	-2.2	87.9	10.5	-1.7
CCC(C)c1ccccc1NC(=O)COC(=O)c1ccc2[nH]c3c(c2c1)CCCC3 (stereo unspecified)	21.3	8.1	103.1	-4.9	7.4
CCOC(=O)c1cccc(P(C)(C)=O)c1	15.5	-0.7	104.3	-7.9	22.2*
CCc1ccc(NC(=O)c2ccc(F)c(S(=O)(=O)NCC3COc4ccccc4O3)c2)cc1 (stereo unspecified)	22.6	-10.7	98.6	1.4	15.8*
N#CCC(=O)N/N=C/c1cc(Br)ccc1OCc1cccc2ccccc12	23.1	-7.1	89.7	-1.6	20.0*
CCOC(=O)C1(C(=O)OCC)CCN(S(=O)(=O)c2ccccc2)CC1	·	·	·	-1.1	-0.2
COc1ccc(C(=O)Nc2cccc(NC(=O)c3cccs3)c2)cc1	22.9	-7.3	101.3	-17.2	8.0
COc1cc(/C=C/C(=O)OCC(=O)NCc2cccs2)ccc1OCC#N	9.5	22.5	112.1	8.3	1.9
Cc1cccc(Nc2nc(-c3ccncc3)cs2)c1	-6.4	9.5	95.7	1.0	6.1
COc1ccc(Nc2ccc3c(c2)=NC2(CCCCC2)[N+]=3[O-])cc1	39.9*	-270.6	113.3	-6.8	-1.4
Cc1[nH]n(-c2nc(-c3ccc(Cl)cc3)cs2)c(=O)c1N=Nc1ccc(O)cc1	-0.9	-160.5	94.8	-2.6	18.6*
O=C(COc1coc(CN2CCN(c3ccc(F)cc3)CC2)cc1=O)NCC1CCCO1 (stereo unspecified)	·	-4.7	103.8	-3.4	0.3
COc1ccc(Oc2ccc(N/C=C3\CCCC3=O)cc2)cc1	21.2	-10.7	109.5	3.2	-10.7
COC(=O)c1cc(NC(=O)C2COc3ccccc3O2)ccc1Cl (stereo unspecified)	8.0	12.0	86.8	-10.5	-0.5
c1ccc2c(Nc3nc(N4CCOCC4)c4ccccc4n3)cccc2c1	91.4*	11.1	105.0	3.0	-3.9
O=C(CN1CCOCC1)Nc1ccccc1Sc1ccc(Cl)cc1	45.4	6.7	83.0	-4.5	-2.2
SMILES	NALP1 inh	UBC13 inh	CR mimetic SO	dFosB act	GRIN3A LBD mod
O=C(CCN1C(=O)COc2ccccc21)NCCN1CCN(c2ccccc2F)CC1	31.7*	1.4	87.8	0.6	0.7
O=c1cc(CN2CCN(C/C=C/c3ccccc3)CC2)c2cc(O)c(-c3ccccc3)cc2o1	37.7	7.6	97.4	65.5*	3.4
CC1CCN(S(=O)(=O)c2ccc3c(c2)c(=O)c(C(=O)NCc2ccccc2Cl)cn3C)CC1	20.8	6.3	112.7	·	·
O=C(c1ccccc1)N1N=C(c2ccccc2O)CC1c1ccccc1 (stereo unspecified)	0.9	7.9	95.3	-9.5	-4.3
O=C(CSc1nc(NS(=O)(=O)c2ccccc2)cc(=O)[nH]1)Nc1ccccc1C(F)(F)F	14.3	3.3	97.1	9.4	-0.9
COCCCNC(=O)CSc1nc2cc(S(=O)(=O)N3CCCCC3)ccc2o1	·	-0.6	114.5	-6.3	-1.8
COc1ccc(C(=O)Nc2nc3c(s2)Cc2cc(OC)ccc2-3)cc1	8.7	-51.9	101.9	4.9	10.8*
Cn1c(=O)c(=O)n(C)c2cc(S(=O)(=O)CCC(=O)Nc3ccc(F)cc3)ccc21	3.2	-5.8	103.0	-4.2	-1.2
COc1ccccc1CC(=O)Nc1ccc(NC(=O)c2cccs2)cc1	16.3	7.9	88.5	16.6*	-11.6
O=C(Nc1ccc(Nc2ccncc2)cc1)c1ccc(Nc2ccnc3ccc([N+](=O)[O-])cc23)cc1[N+](=O)[O-]	8.8	·	104.3	?	3.0
Cc1cc(S(=O)(=O)N(Cc2ccc3c(c2)OCO3)CC2CCCO2)ccc1-n1cnnn1 (stereo unspecified)	0.2	5.7	105.2	-5.8	21.2*
COc1ccccc1-n1c(CNC(=O)c2ccc(S(=O)(=O)N3CCCCC3)cc2)n[nH]c1=S	14.0	-9.6	108.4	-6.3	0.7
COc1cccc(CC(=O)Nc2nc(-c3cccnc3)cs2)c1	·	3.6	97.7	0.8	0.2
NC(=O)COc1ccc(/C=N/NS(=O)(=O)c2ccccc2)cc1	39.5*	-4.4	108.4	5.5	-0.2
O=C(COC(=O)C12CC3CC(CC(Cl)(C3)C1)C2)Nc1ccc2[nH]c(=O)[nH]c2c1	·	15.7	102.1	0.4	0.4
CC1CC(C)(C)CC2(C1)NC(=O)N(CC(=O)N1CCN(S(=O)(=O)c3ccc(F)c(F)c3F)CC1)C2=O (stereo unspecified)	·	·	·	-11.5	0.2
COc1ccc2c3c(cccc13)C(=O)CC2	21.2	·	93.3	-90.7	-1.1
Cc1ccc(S(=O)(=O)N2CCC(NC(=O)C3CCCCC3)CC2)cc1	15.8	-12.0	94.4	-1.6	-3.0
CCn1c(SCC(=O)N2CCCC(C)C2)nnc1-c1ccc(S(=O)(=O)N2CCN(C)CC2)cc1 (stereo unspecified)	35.2*	-4.7	110.8	-3.0	-0.6
CC(C)NC(=O)COc1coc(CN2CCN(Cc3ccccc3)CC2)cc1=O	0.6	-4.6	91.1	8.1	-1.6
Cc1ccc2nc(N(CCCN(C)C)C(=O)c3ccc4ncsc4c3)sc2c1	13.2	10.7	97.0	-2.8	0.4
COc1ccc(/C=N/Nc2ccc([N+](=O)[O-])cc2)cc1O	21.0	-147.7	83.1	-3.0	27.0*
O=C(CN1C(=O)NC(CCc2ccccc2)C1=O)Nc1cccc(Br)c1 (stereo unspecified)	·	9.5	97.0	-7.1	0.3
O=C(Nc1ccncc1)c1cncc(Br)c1	19.1	-5.0	92.1	-4.2	10.5*
CCCCCCC(C)OC(=O)Nc1cccc2ccccc12 (stereo unspecified)	22.2	5.2	120.2	-0.3	10.3*
COc1cc2c(cc1OC)/C(=C/C(=O)N1CCOCC1)NC(C)(C)C2	-12.9	4.9	100.0	·	10.8*

Screens as filed in PubChem.
